The panel holds about 83,000 compounds, 20% with a hit somewhere; the sample as a whole holds those more often.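 96-well plates, one dose, 48 hours. Percent growth reported; active if below 10.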 Values without a mark were called inactive. Activity calls are given as the source filed them.

The subject of this experiment is K-562 leukemia. As to the kind of experiment: NCI-60 one-dose screen, 48 h (100 = growth as untreated, 0 = no growth, -100 = all killed). As to conditions: 10 µM unless noted.
Regarding `COc1cc(C2=NN(C(C)=O)C(c3ccc(N4CCOCC4)cc3)C2)cc(OC)c1OC` (stereo not given), the growth was 114%. In the case of `COc1ccc([C@H]2c3[nH]c4ccccc4c3C[C@@H]3C(=O)N(C4CCN(Cc5ccccc5)CC4)CC(=O)N23)c(OC)c1`, the growth was 28.8%. With `COc1ccc(/C=C/C(=O)c2nnn(-c3ccc(C(=O)O)cc3)c2C)cc1OC`, the growth is 80.8%. Take `O=[N+]([O-])c1ccc(-c2nnc(SCc3ccc(O)c4ncccc34)n2-c2ccccc2)cc1`: the growth is 21.2%.

For `O=C(NCCCNc1cc(-c2cn(-c3ccccc3)nc2-c2cccc(O)c2)ccn1)Nc1cccc(C(F)(F)F)c1`, the growth was 13.3%. Take `CC(C)C(=O)Nc1ccc(-c2nc(-c3cccc(O)c3)c(-c3ccnc(Br)c3)[nH]2)cc1`: the growth was 7.32% (active). For the compound `Cc1cc(F)cc(NS(=O)(=O)c2ccc(-c3cnc(C4CC4)o3)cc2)c1`, the growth is 8.06% (active).

On to `CCOC(=O)c1c(NCC(=O)Nc2cccc(Cl)c2)sc2c1CCCC2`, for which the growth is 66%. Consider `O=S(=O)(Nc1cc(Cl)cc(Cl)c1)c1ccc(-c2cnc(C3CC3)o2)cc1`, for which the growth is 14.4%. With `CCOC(=O)Nc1cccc(-n2cnc3cc(-c4ccc(O)cc4)ccc32)c1`, the growth is 7.15% (active).

In the case of `CC(=O)NC(C)(C)C(=O)N[C@@H](C)C(=O)NC(C)(C)C(=O)N[C@@H](C)C(=O)NC(C)(C)C(=O)N[C@@H](C)C(=O)N[C@@H](CCC(N)=O)C(=O)NC(C)(C)C(=O)N[C@H](C(=O)NC(C)(C)C(=O)NCC(=O)N[C@@H](CC(C)C)C(=O)NC(C)(C)C(=O)N1CCC[C@H]1C(=O)N[C@H](C(=O)NC(C)(C)C(=O)NC(C)(C)C(=O)N[C@@H](CCC(N)=O)C(=O)N[C@@H](CCC(N)=O)C(=O)N[C@H](CO)CC1CCCCC1)C(C)C)C(C)C`, the growth is 24.3% [5 µM]. `Cc1nn(-c2ccc(Cl)cc2)c(C)c1N=Nc1ccc2oc(=O)ccc2c1`: the growth is 73.5%. In the case of `O=C(NCCNc1cc(-c2cn(-c3ccccc3)nc2-c2cccc(O)c2)ccn1)Nc1ccc(Cl)c(C(F)(F)F)c1`, the growth is 35.5%. For the compound `CN(c1ccc(Br)cc1)S(=O)(=O)c1ccc(-c2cnc(C3CC3)o2)cc1`, the growth was 7.96% (active). Consider `CC(C)C[C@H]1C(=O)O[C@H](C(C)C)C(=O)N(C)[C@@H](C(C)C)C(=O)O[C@H](C(C)C)C(=O)N(C)[C@@H](C(C)C)C(=O)O[C@H](C(C)C)C(=O)N1C`, for which the growth was 8.19% (active). Consider `CCCC(=O)NC(c1cccnc1)c1cc(Cl)c2cccnc2c1O` (stereo not given), for which the growth is 19.7%. On to `Nc1nc(-c2cccc([N+](=O)[O-])c2)c(N=Nc2ccccc2[N+](=O)[O-])s1`, for which the growth is 50.8%. `C/C(=N\NC(=O)CSc1nc2sc3c(c2c(=O)n1-c1ccccc1)CCC(C)C3)c1ccc(Cl)cc1` (stereo not given): the growth was 16.5%. Take `C#C[C@]1(O)CC[C@H]2[C@@H]3CC=C4c5sc(Nc6nc(C)cc(OC)n6)nc5CC[C@]4(C)[C@H]3CC[C@@]21C`: the growth is 14%.

Consider `CN1CCN(c2ccc(NC(=O)Nc3ccc4c(ccn4-c4cccc(C(N)=O)n4)c3)cc2C(F)(F)F)CC1`, for which the growth is -13.8% (active). For `COc1ccc(NS(=O)(=O)c2ccc(-c3cnc(C4CC4)o3)cc2)cc1Cl`, the growth was 10.1%.

Consider `COc1ccc(-c2ccc3c4c(cccc24)C(=O)N(N2C(=O)c4cccc5cccc(c45)C2=O)C3=O)cc1`, for which the growth is 86.4%. With `N#Cc1c(NC(=O)c2ccc(F)c(Cl)c2)sc2c1CCC(=O)C2` the figure was 9.06% (active). In the case of `Nc1ccc(-c2nnc(SCc3ccc(O)c4ncccc34)o2)cc1`, the growth is 3.52% (active). Take `IP(CCCCCCCCCCSc1n(Cc2ccc3ccccc3c2)c(-c2ccccc2)c(-c2ccccc2)[n+]1Cc1ccc2ccccc2c1)(c1ccccc1)(c1ccccc1)c1ccccc1`: the growth was -46.4% (active). Take `Cc1cc(Cl)cc(NS(=O)(=O)c2ccc(-c3cnc(C4CC4)o3)cc2)c1`: the growth was 8.81% (active). Turning to `COc1cc(/C=N/n2cnc3oc(-c4ccccc4)cc3c2=N)cc(CN2CCCCC2)c1O`, the growth was 3.54% (active). In the case of `CCOC(=O)c1c(NC(=O)c2ccc(C(C)(C)C)cc2)sc2cc(OCCN3CCCCC3)ccc12`, the growth is 16%. `NS(=O)(=O)Oc1ccc2nc(Nc3ccc(F)c(F)c3)ccc2c1`: the growth was 67.6%. With `CC(=O)c1sc(Nc2cccc(Nc3nc(C)c(C)s3)c2)nc1C` the figure was 40.9%.
